The source of these data is PubChem BioAssay (NCATS).

Assay [1] deals with Lysine-specific demethylase 5B (Homo sapiens) (UniProt Q9UGL1). Briefly: Optimization screen for KDM5B Histone Demethylases FDH coupled qHTS against the LOPAC library (AID 1347166). Also: 0% is about no effect. A digest of the protocol:
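KDM5BDeltaAP (200nM final) preincubated 10 min with compound, then 12.5uM H3K4Me3, 25uM a-ketoglutarate, ascorbate, Fe(II), NAD+ and FDH added; 50mM HEPES pH 7.5, 0.01% Tween-20. NADH fluorescence (340/450 nm) change over 30 min, room temperature.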

Assay [2] is described as follows: qHTS to identify inhibitors of the type 1 interferon - major histocompatibility complex class I in skeletal muscle: primary screen against the NCATS LOPAC collection (AID 1347405).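 Also: lytic HiBiT luminescence reporting HLA-B protein level; % is scaled to controls: 0 for no effect and ±100 for the full control effect.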 A digest of the protocol:
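Luminescence from HiBiT fused to endogenous HLA-B in CRISPR-engineered human myoblasts served as the read-out. Cells received 4.0 ng/ml IFN-beta plus compound (seven concentrations, 1:4.3 steps, highest 46 uM final) for 24 hrs before lytic detection.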

Assay [3] can be described thus: qHTS to identify inhibitors of the type 1 interferon - major histocompatibility complex class I in skeletal muscle: primary screen against the NCATS Pharmaceutical Collection (AID 1347407).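 Also: luminescence of HiBiT knocked into endogenous HLA-B as interferon-induced MHC class I level; % is scaled to controls: 0 for no effect and ±100 for the full control effect.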 The essentials:
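Cells were seeded with 4 ng/ml IFN-beta, incubated 1 h, then dosed with compounds over eight 1:5 steps up to 46 uM final. After 24 h at 37 C, HiBiT lytic reagent was added and luminescence read after 10 min lysis in the dark.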

A short description of assay [4]: qHTS for inhibitors of adenylyl cyclases using a fission yeast platform: a pilot screen against the NCATS LOPAC library (AID 1347410).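 Also: plate controls were DMSO vehicle for no effect and DPI positive control for full effect.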 A digest of the protocol: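 Growth medium went into the plates first, then compounds were pinned (final up to 57 µM), then CHP2027 yeast were added. Plates were incubated overnight (18 h) at 30C in the dark, and GFP was measured by laser scanning cytometry.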

Assay [5] deals with Protein phosphatase 1D (Homo sapiens) (UniProt O15297). Briefly: RapidFire Mass Spectrometry qHTS Assay for Modulators of WT P53-Induced Phosphatase 1 (WIP1) (AID 1347424).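 Also: amount of dephosphorylated VEPPL-S-QETFS peptide product formed by WIP1; series mostly up to about 63 µM; plate controls were DMSO wells for no effect and GSK830371 inhibitor control at 10 µM for full effect.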 A digest of the protocol:
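10 nM WIP1 preincubated with compounds 1 hr at room temperature in pH 7.5 Tris buffer with 30 mM MgCl2, 1 mM TCEP; 2 uM VEPPL-pS-QETFS phosphopeptide for 5 min, formic acid quench; dephosphorylated product quantified by RapidFire MS against labelled standard.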

Assay [6] shares this target. As to the kind of experiment: Rhodamine-PBP qHTS Assay for Modulators of WT P53-Induced Phosphatase 1 (WIP1) (AID 1347425). Also: % of control where 0% means no effect. A digest of the protocol: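 Steps: enzyme with Rh-PBP sensor and compounds, room-temperature incubation of 1 hr, baseline read, addition of VEPPL-pS-QETFS (10 uM final), kinetic fluorescence reads at 525/598 nm. Activity equals final minus baseline signal.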

Assay [7] can be described thus: Validation qHTS assay for inhibitors of Activation Induced Cytidine Deaminase (AID): UDG Counterscreen signal (AID 1347427). Also: 0% is about no effect. The essentials:
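Counterscreen read of UDG activity (2 U/mL, 4/3x) in the FRET deamination format with AID (1 uM, 4/3x), DJC20/DJC23 substrates (250 nM, 4x), 4 h at room temperature. NaOH stop, fluorescence at 560 ex/665 em.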

The target in assay [8] is Single-stranded DNA cytosine deaminase (Homo sapiens) (UniProt Q9GZX7). Briefly: Validation qHTS assay for inhibitors of Activation Induced Cytidine Deaminase (AID): AID signal (AID 1347429). Also: % is scaled to controls: 0 for no effect and ±100 for the full control effect. A digest of the protocol:
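Fluorescence at 540 nm excitation and 590 nm emission reports ssDNA cytosine deamination by AID, with UDG in the same well. Compound-treated reactions ran 4 hr at room temperature with DJC20/DJC23 substrate, followed by 30 min NaOH treatment.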

Assay [9] in a line: Primary qHTS for inhibitors of La Crosse Virus (LACV) - induced cell death in SH-SY5Y cells (AID 1508616).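 Also: top concentration of the series differs between compounds; 0% = infected DMSO wells and 100% = uninfected DMSO wells; higher means more rescue of cells from virus-induced death.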 The essentials:
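Protection against LACV-induced cell death is scored in SH-SY5Y cells exposed to compounds and virus (0.01 MOI) for 6 days. Data normalized to virus-infected DMSO wells and virus-free DMSO wells.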

The target of assay [10] is Calcium and integrin-binding protein 1 (Homo sapiens) (UniProt Q99828). Briefly: Validation qHTS for Identification of Calcium Integrin Binding protein 1 (CIB1) Competitor (AID 1508618). Also: % is scaled to controls: 0 for no effect and ±100 for the full control effect. The essentials: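 In this qHTS validation, the LOPAC set (up to 114 uM) was tested for blocking CIB1 binding to a fluorescein-tagged alphaIIb peptide, with FP detection at 480/540 nm.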

Assay [11] has the same target. Briefly: Primary qHTS for Identification of Calcium Integrin Binding Protein 1 (CIB1) Competitor (AID 1508620). The essentials: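 Fluorescence polarization competition: GST-tagged CIB1 (1 uM final) preincubated with compound 15 min at room temperature, then FITC-labelled alphaIIb peptide (100 nM final) added. After 15 min at room temperature, polarization read at Ex 480/Em 540.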

Assay [12] is described as follows: Confirmatory qHTS for small molecule stabilizers of the endoplasmic reticulum resident proteome: Secreted ER Calcium Modulated Protein (SERCaMP) assay (AID 1508628). Also: nearly all actives have a fitted effect of over 40% in size. Also: potency is read from the fitted curve at half-maximal effect. A digest of the protocol: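 SH-SY5Y cells stably expressing GLuc-SERCaMP, treated 16 h with compound (primary 1.53, 7.67, 38.3 uM; confirmation 11 concentrations, up to 76.6 uM), then 100 nM thapsigargin for 4 h. Secreted Gaussia luciferase in medium read by coelenterazine luminescence.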

Values without a mark were called inactive. Inconclusive results are not listed. Activity calls are given as the source filed them. Calls follow the shape of the dose curve; as a rule, active = well fitted curve in the direction sought with a large enough effect; inconclusive = small, poorly fitted or top-dose-only effect, or another doubt; inactive = no such curve, though single readings can be large; an effect the other way counts as inactive or inconclusive.

Sequence of Single-stranded DNA cytosine deaminase (Homo sapiens) (Q9GZX7 whole entry, looked up): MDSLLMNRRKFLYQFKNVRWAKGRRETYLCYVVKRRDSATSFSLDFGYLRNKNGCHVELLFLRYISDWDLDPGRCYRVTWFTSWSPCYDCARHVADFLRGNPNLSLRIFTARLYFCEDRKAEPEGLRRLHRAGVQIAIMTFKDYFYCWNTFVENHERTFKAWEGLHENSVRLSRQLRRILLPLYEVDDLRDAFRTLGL
Sequence of Calcium and integrin-binding protein 1 (Homo sapiens) (Q99828 whole entry, looked up): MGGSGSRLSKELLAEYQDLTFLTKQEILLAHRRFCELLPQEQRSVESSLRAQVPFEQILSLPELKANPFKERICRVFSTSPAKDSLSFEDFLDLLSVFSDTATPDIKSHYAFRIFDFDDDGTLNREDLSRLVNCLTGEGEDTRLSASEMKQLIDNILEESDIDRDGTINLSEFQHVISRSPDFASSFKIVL
Sequence of Lysine-specific demethylase 5B (Homo sapiens) (Q9UGL1 whole entry, looked up): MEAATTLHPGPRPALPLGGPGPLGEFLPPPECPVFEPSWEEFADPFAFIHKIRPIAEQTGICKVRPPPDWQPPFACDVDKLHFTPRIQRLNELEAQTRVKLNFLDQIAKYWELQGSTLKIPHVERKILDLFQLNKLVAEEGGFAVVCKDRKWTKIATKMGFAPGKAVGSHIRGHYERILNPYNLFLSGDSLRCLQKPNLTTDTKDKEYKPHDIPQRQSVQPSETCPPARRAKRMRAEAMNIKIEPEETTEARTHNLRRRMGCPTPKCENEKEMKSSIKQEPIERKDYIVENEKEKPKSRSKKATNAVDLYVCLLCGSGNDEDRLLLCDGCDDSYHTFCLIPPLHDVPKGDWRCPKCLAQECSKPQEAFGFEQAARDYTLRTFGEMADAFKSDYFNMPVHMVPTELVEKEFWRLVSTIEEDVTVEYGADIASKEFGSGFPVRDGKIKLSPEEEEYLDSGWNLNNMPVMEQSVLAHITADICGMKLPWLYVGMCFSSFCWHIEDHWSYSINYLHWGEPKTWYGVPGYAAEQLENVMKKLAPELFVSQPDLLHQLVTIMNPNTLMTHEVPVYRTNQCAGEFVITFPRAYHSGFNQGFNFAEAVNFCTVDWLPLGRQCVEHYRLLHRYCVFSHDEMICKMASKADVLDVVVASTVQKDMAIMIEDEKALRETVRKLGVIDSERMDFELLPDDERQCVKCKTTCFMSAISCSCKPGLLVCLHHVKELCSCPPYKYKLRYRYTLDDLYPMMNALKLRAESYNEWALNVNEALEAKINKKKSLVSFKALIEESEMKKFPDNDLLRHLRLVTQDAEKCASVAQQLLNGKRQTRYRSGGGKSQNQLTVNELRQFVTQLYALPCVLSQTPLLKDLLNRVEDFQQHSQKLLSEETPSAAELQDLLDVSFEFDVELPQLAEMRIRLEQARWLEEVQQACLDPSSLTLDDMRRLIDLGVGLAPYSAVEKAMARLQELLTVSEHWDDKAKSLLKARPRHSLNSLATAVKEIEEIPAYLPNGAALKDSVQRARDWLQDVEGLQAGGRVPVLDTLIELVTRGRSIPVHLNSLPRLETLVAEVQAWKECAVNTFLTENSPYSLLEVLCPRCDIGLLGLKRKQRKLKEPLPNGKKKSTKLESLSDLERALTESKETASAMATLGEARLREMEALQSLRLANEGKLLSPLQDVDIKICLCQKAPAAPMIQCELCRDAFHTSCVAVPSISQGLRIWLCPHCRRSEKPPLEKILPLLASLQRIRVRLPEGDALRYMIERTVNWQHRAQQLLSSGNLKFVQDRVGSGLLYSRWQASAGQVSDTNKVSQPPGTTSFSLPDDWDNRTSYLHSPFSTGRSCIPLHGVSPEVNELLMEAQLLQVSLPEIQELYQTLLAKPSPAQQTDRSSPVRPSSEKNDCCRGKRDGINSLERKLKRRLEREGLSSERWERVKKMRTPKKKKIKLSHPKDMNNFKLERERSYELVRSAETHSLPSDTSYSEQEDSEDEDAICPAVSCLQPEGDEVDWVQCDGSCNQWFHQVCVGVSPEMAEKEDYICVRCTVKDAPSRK
Sequence of Protein phosphatase 1D (Homo sapiens) (O15297 whole entry, looked up): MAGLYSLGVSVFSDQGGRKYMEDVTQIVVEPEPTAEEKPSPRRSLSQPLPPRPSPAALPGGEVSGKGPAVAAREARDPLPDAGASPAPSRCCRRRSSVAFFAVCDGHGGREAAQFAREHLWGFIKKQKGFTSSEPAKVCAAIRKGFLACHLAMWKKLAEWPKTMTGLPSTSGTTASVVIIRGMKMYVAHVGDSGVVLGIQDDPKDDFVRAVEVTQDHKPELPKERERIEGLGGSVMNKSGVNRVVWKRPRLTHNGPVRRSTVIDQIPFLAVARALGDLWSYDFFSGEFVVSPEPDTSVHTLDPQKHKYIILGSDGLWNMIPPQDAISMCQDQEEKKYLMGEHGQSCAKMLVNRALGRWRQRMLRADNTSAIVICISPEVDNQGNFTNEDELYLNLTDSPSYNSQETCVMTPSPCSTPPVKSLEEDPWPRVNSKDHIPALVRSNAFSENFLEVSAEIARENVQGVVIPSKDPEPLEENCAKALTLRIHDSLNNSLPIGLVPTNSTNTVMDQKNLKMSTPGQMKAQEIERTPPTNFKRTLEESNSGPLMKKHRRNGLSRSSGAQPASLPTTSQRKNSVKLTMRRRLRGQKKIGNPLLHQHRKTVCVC

As to `C(=C\c1ccccc1)/CN1CCN(C(c2ccccc2)c2ccccc2)CC1`, the Potency entry in [1], in assay [2], in [3], in assay [5], in assay [8] and in [9] was “inactive” each time. Moreover, in [11], the Potency entry was “inactive”. Moreover, the call in [4], in assay [6], in assay [7] and in assay [10] was inactive.

Turning to `CC(=O)OC(C)C[N+](C)(C)C` (stereo not given), the Potency entry in assay [1], in assay [2], in [3], in [5], in assay [8] and in assay [9] was “inactive” throughout. The Potency entry in [11] is “inactive”. For the same molecule, the result in [4], in assay [6] and in [7] was inactive.

Consider `CN1CCN(CC(=O)N2c3ccccc3C(=O)Nc3cccnc32)CC1`, for which the Potency entry in [1], in assay [2], in assay [8] and in [9] was “inactive” each time. Besides, the activity change, negative = inhibition is -1.82% [at 3.83 µM] in [3], -2.97% [at 6.17 µM] in assay [5], 8.19% [at 4.81 µM] in assay [6] and -0.936% [at 12.4 µM] in assay [11]. The outcome in assay [4], in assay [7] and in [10] was inactive.

For `CCCCCCCC/C=C\CCCCCCCC(=O)NCc1ccc(O)c(OC)c1`, the Potency result in [1], in [2], in assay [3], in assay [5], in assay [8] and in assay [9] was “inactive” in each case. Besides, the Potency result in assay [11] is “inactive”. Moreover, the result in assay [4], in assay [6] and in assay [7] was inactive.

`NC1=NCC2c3ccccc3Cc3ccccc3N12` (stereo not given): the Potency entry in assay [1], in [2], in assay [3], in assay [5], in assay [8] and in [9] was “inactive” throughout. Further, the Potency entry in [11] was “inactive”. Also, the outcome in assay [4], in [6] and in assay [7] was inactive.

On to `CC(C)NNC(=O)c1ccncc1`, for which the Potency entry in assay [1], in [2], in assay [3], in assay [5], in assay [8] and in assay [9] was “inactive” in each case. For the same molecule, the Potency entry in assay [11] is “inactive”. Moreover, the outcome in assay [4], in assay [6], in [7] and in assay [10] was inactive.

Regarding `OC(CCN1CCCCC1)(c1ccccc1)C1CCCCC1` (stereo not given), the Potency result in [1], in [2], in assay [3], in assay [5], in assay [8] and in assay [9] was “inactive” in each case. The outcome in assay [4], in assay [6] and in [7] was inactive. Further, the Potency in [12] is 35.5 µM (active).

Take `CC(=O)OCC1=C(C(=O)O)N2C(=O)[C@@H](NC(=O)Cc3cccs3)[C@H]2SC1`: the Potency entry in [1], in [2], in assay [3], in assay [5], in [8] and in assay [9] was “inactive” each time. Moreover, in assay [11], the Potency result was “inactive”. The molecule was called inactive in assay [4], in assay [6], in [7] and in assay [10].

With `CN(C)C(=O)Oc1cccc([N+](C)(C)C)c1`, the Potency entry in [1], in assay [2], in assay [3], in assay [5], in [8] and in assay [9] was “inactive” in each case. In addition, the Potency entry in [11] is “inactive”. For the same molecule, the molecule was classed as inactive in assay [4], in assay [6], in [7] and in assay [10].

For the molecule `Fc1ccc(C(c2ccc(F)cc2)N2CCN(C/C=C/c3ccccc3)CC2)cc1`, the Potency result in [1], in [2], in assay [3], in [5], in assay [8] and in [9] was “inactive” in each case. For the same molecule, the Potency result in assay [11] is “inactive”. The molecule was called inactive in [4], in [6], in assay [7] and in assay [10].

For the molecule `COc1ccc(CN(CCN(C)C)c2ccccn2)cc1`, the Potency entry in assay [1], in [2], in assay [3], in assay [5], in assay [9] and in assay [11] was “inactive” in each case. The call in assay [4] and in assay [6] was inactive.

For the molecule `CCc1c(C)[nH]c2c1C(=O)C(CN1CCOCC1)CC2` (stereo not given), the Potency result in [1], in assay [2], in [3], in assay [5], in assay [8] and in [9] was “inactive” in each case. Besides, the Potency result in assay [11] is “inactive”. Besides, the molecule was called inactive in assay [4], in [6] and in [7].

With `CN(C)C/C=C(/c1ccc(Br)cc1)c1cccnc1`, the Potency entry in [1], in [2], in assay [3], in assay [5], in [8] and in [9] was “inactive” in each case. Further, in [11], the Potency entry was “inactive”. The molecule was called inactive in assay [4], in assay [6], in [7] and in assay [10].

For `c1cnc(N2CCN(Cc3ccc4c(c3)OCO4)CC2)nc1`, the Potency entry in assay [1], in assay [2], in [3], in assay [5], in assay [8] and in [9] was “inactive” in each case. The Potency entry in assay [11] was “inactive”. The result in assay [4], in assay [6] and in [7] was inactive.

Regarding `CNC1(C)C2CCC(C2)C1(C)C` (stereo not given), the Potency entry in assay [1], in [2], in assay [3], in assay [5], in assay [8] and in [9] was “inactive” each time. In [11], the Potency entry was “inactive”. Besides, the molecule was classed as inactive in assay [4], in assay [6], in assay [7] and in assay [10].

`c1ccc2c(c1)CCCC2C1=NCCN1` (stereo not given): the Potency result in assay [1], in assay [2], in [3], in assay [5], in [8] and in [9] was “inactive” each time. For the same molecule, in assay [11], the Potency result is “inactive”. Moreover, the molecule was called inactive in assay [4], in [6] and in assay [7].

With `CC(=O)Nc1nnc(S(N)(=O)=O)s1`, the Potency entry in [1], in assay [2], in assay [3], in [5], in assay [8] and in [9] was “inactive” in each case. In assay [11], the Potency result was “inactive”. Besides, the molecule was called inactive in [4], in assay [6], in assay [7] and in [10].

For `O=C(O)CP(=O)(O)O`, the Potency entry in assay [1], in [2], in assay [3], in [5], in assay [8] and in [9] was “inactive” throughout. Moreover, in [11], the Potency result was “inactive”. For the same molecule, the molecule was called inactive in assay [4], in [6] and in [7].

As to `CN(C)CCCN1c2ccccc2Sc2ccccc21`, the Potency result in [1], in assay [2], in assay [3], in [5], in assay [8] and in [9] was “inactive” throughout. Besides, the Potency result in assay [11] was “inactive”. Moreover, the outcome in [4], in assay [6], in assay [7] and in [10] was inactive.

For the molecule `CN(C)CCOC(=O)COc1ccc(Cl)cc1`, the Potency entry in assay [1], in assay [2], in assay [3], in assay [5], in assay [8] and in [9] was “inactive” each time. In addition, the Potency result in [11] is “inactive”. Further, the result in assay [4], in assay [6] and in assay [7] was inactive.

As for `CCC(=O)c1ccc2c(c1)N(CCCN(C)C)c1ccccc1S2`, the Potency entry in assay [1], in assay [2], in [3], in [5], in assay [8] and in [9] was “inactive” in each case. The Potency entry in [11] and in assay [12] was “inactive” each time. Also, the call in assay [4], in assay [6], in assay [7] and in assay [10] was inactive.

On to `CCN(CC)CC(=O)Nc1c(C)cccc1C`, for which the Potency result in assay [1], in assay [2], in assay [3], in [5], in assay [8] and in [9] was “inactive” throughout. Further, in assay [11], the Potency result is “inactive”. The result in [4], in assay [6] and in assay [7] was inactive.
